The source of these data is ChEMBL document CHEMBL1157539, “Thousands of chemical starting points for antimalarial lead identification” (Nature, 2010).

Each structure is given as a SMILES string. Values joined by “and” are separate entries in the source; they are usually repeats but may differ in a detail not shown here. Equal entries are not always repeated.

One assay relates to Plasmodium falciparum. The assay is described as follows: GSK_TCMDC: Inhibition of Plasmodium falciparum 3D7 in whole red blood cells, using parasite LDH activity as an index of growth. Test compounds present at 2uM. It counts as functional.
Take `CCOC(=O)c1ccc(COc2ccc(C)nc2)cc1`: the Inhibition (commonly the relative decrease from the control value, in per cent) was 100%.
Same read-out and setting: in the case of `COc1ccc(Nc2nccc(NCC(O)c3cccc(C(F)(F)F)c3)n2)cc1` (configuration not stated) it was 98%.
The same measure, in the same setting: as for `O=C(Nc1ccc(S(=O)(=O)N2CCCCC2)cc1)c1cc(-c2cc(Cl)ccc2O)n[nH]1`, the figure is 97%.

The subject of another assay is Plasmodium falciparum. The experiment in a line: GSK_TCMDC: Inhibition of Plasmodium falciparum Dd2 in whole red blood cells, using parasite LDH activity as an index of growth. Test compounds present at 2uM. It counts as functional.
In turn, `O=C(NC1CCCCC1)c1ccc(O)c(-c2cccc(C(F)(F)F)c2)c1` gave an Inhibition of 87%.
`CC(=O)Nc1ncc(C(=O)Nc2ccc(-c3cccc(-c4nc5cc(C(F)(F)F)ccc5[nH]4)c3)cc2)s1` returned an Inhibition of 92%.
Same read-out and setting: as for `CC(=O)Nc1nc(C(=O)Nc2ccc(-c3cccc(-c4nc5cc(C(F)(F)F)ccc5[nH]4)c3)cc2)cs1`, the figure is 97%; as for `COc1ccc2nccc([C@H](O)CN3CCC(NCc4nc5cccc(F)c5[nH]4)CC3)c2c1.O=C(O)C(=O)O`, 0%; as for `O=C(O)C1CC(=O)N(c2ccc(Cl)cc2)C1` (configuration not stated), 33%.
The same measure, in the same setting: in the case of `COc1cccc(CN2CCCC(CCC(=O)Nc3ccc(C(F)(F)F)cc3)C2)c1O` (configuration not stated) it was 97%.
On the same count and under the same terms, in the case of `COc1ccc2nccc([C@@H](O)CN3CCC(NC(=O)C(c4cc5ccccc5o4)N4CCN(c5ccccc5)CC4)CC3)c2c1` (some centres not stated) it was 99%; in that of `CCC(C)NC(=O)Nc1ccc(-c2cccc(-c3nc4ccccc4[nH]3)c2)cc1` (configuration not stated), 37%.
Consider `CC(C)Cn1c(Sc2ccc(C#N)c([N+](=O)[O-])c2)nnc1-c1cccc(Cl)c1`, for which the Inhibition worked out at 95%.
On the same count and under the same terms, in the case of `COc1cccc(-c2nc3c(N4CCN(c5ccncc5)CC4)cccc3n2CC2CCCCCN2)n1.O=C(O)C(F)(F)F` (configuration not stated) it was 31%; in that of `CC(C)CCNc1nc(NCCc2ccccc2)c2cc(O)ccc2n1`, 97%; in that of `Cl.Nc1ccc(-c2nc3c(ccc4ccccc43)[nH]2)cc1`, 51%.
Still for that read-out and setting: as for `COc1ccc(C=CC(=O)NC(=O)c2ccccc2OC(=O)c2ccccc2)cc1OC`, the figure is 90%.
The same measure, in the same setting: in the case of `N=C(Nc1nc(-c2ccccn2)cc2ccccc12)c1cccc(Cl)c1` it was 99%.
On to `CCC(CC(NCCCCNC(=O)c1ccc(NC(=O)c2ccc(Cl)cc2)cc1)c1ccccc1)c1ccccc1OC` (configuration not stated), for which the Inhibition is 56% and 76%.
Still for that read-out and setting: as for `COc1ccc2nccc([C@@H](O)CN3CCC(NCCNc4ccccn4)CC3)c2c1.O=C(O)C(=O)O`, the figure is 14%.
`O=C(Nc1ccc(Cl)cc1)c1ccc(CN2CCCN(Cc3ccc(F)cc3)CC2)cc1.O=C(O)C(F)(F)F` returned an Inhibition of 8%.
On the same count and under the same terms, as for `O=C(O)C(F)(F)F.Oc1ccc(CC2CCCN(c3nc(NCCCOc4ccccc4-c4ccccc4)nc(N4CCNCC4)n3)C2)cc1` (configuration not stated), the figure is 77%; as for `O=C(O)C(F)(F)F.c1cc(-c2ccc(CNCc3ccsc3)cc2)cc(-c2nc3ccccc3[nH]2)c1`, 82%.
Molecule `COc1c(C2=CCN(CCCCNC(=O)c3ccc(-c4ccc(C#N)cc4)cc3)CC2)c(C)cc2c1C(C)(C)CCC2(C)C` came in with an Inhibition of 88%.
In turn, `CCN(CC)CCN(Cc1ccc(-c2ccc(C(F)(F)F)cc2)cc1)C(=O)Cn1c(CCc2cccc(F)c2F)nc(=O)c2ccc(C)cc21.O=C(O)C(O)C(O)C(=O)O` yielded an Inhibition of 58%.
Same read-out and setting: in the case of `CN(C)CCNCc1ccc(-c2ccc(-c3nc4cc(F)ccc4[nH]3)cc2)cc1.O=C(O)C(F)(F)F` it was 99%; in that of `Cl.O=C1Nc2ccc3ncccc3c2/C1=C/Nc1ccc(N2CCN(CCO)CC2)cc1`, 55%.
In turn, `CCNc1cc(C)nc(Nc2ccc(NS(=O)(=O)c3cc(OC)ccc3OC)cc2)n1` showed an Inhibition of 36%.
On the same count and under the same terms, in the case of `Cn1cccc1C(=O)NCC(CCNc1cc(=O)c2ccccc2[nH]1)NCc1cc(Br)cc(Br)c1` (configuration not stated) it was 52%; in that of `CC(C)C[C@H](NC(=O)c1cc(-c2ccc(C(C)(C)C)cc2)no1)C(=O)O.CC(C)C[C@H](NC(=O)c1conc1-c1ccc(C(C)(C)C)cc1)C(=O)O`, 6%.
Still for that read-out and setting: in the case of `CCCCCCCc1ccc(-c2c(C)[nH]c(C)c(Cl)c2=O)cn1` it was 96%; in that of `COc1ccc(CC(Cc2ccc(OC)cc2)NCC(O)c2cccc(Cl)c2)cc1` (configuration not stated), 98%; in that of `O=C(/C=C/c1ccc(Cl)c(Cl)c1)N1CCN(C(=O)Nc2ccc(F)c(Cl)c2)CC1`, 87%.
Same read-out and setting: in the case of `Cc1cc(NC2CCN(Cc3ccccc3)CC2)nc(NCCCCc2ccccc2)n1` it was 60%.
The molecule `COc1ccc(Nc2nccc(N3CCC(NC(=O)c4cc5ccccc5s4)C3)n2)cc1` (configuration not stated) returned an Inhibition of 86%.
With `O=C(NCc1ccccc1)c1ccc(C(=O)NCC2CNCCO2)cc1.O=C(O)C(F)(F)F` (configuration not stated), the Inhibition is reported as 0%.
On the same count and under the same terms, in the case of `CN1CCCC(CN2CCN(Cc3ccc(-c4cccc(-c5nc6ccccc6[nH]5)c4)cc3)CC2)C1.O=C(O)C(F)(F)F` (configuration not stated) it was 100%; in that of `CCCc1cc(Cc2cnc(N)nc2N)cc(CCC)c1OC.Cl`, 1%; in that of `Cc1ccc(O)c(C(=O)c2cc(C(=O)Nc3ccccc3C)c(=O)n(-c3ccccc3C)c2)c1`, 81%.
The same measure, in the same setting: in the case of `CC1(C)CCCC(=Cc2ccc(Br)cc2)C1(O)Cn1ccnc1` (configuration not stated) it was 69%; in that of `CCOC(=O)c1ccc(COc2ccc(C)nc2)cc1`, 0%; in that of `COc1ccc(Nc2nccc(NCC(O)c3cccc(C(F)(F)F)c3)n2)cc1` (configuration not stated), 33%.
The same measure, in the same setting: in the case of `O=C(Nc1ccc(S(=O)(=O)N2CCCCC2)cc1)c1cc(-c2cc(Cl)ccc2O)n[nH]1` it was 87%.
